According to PubChem BioAssay (NCI):
Compounds without any hit were thinned out: in the full panel of roughly 79,000, 15% have a hit. Calls of active or inactive are those of the source. Cut-off read from the data, not from the text of the source: active = growth inhibition above about 70%; inactive = the rest.

What was measured:
[1] = NCI Yeast Anticancer Drug Screen. Data for the rad52 strain (AID 147);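 note: 0% = growth of vehicle-treated control cultures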; conditions: S. cerevisiae rad52 mutant growth inhibition, stronger effect = higher value
In short: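 Yeast strain carrying a DNA damage repair alteration was exposed to test compounds. Growth inhibition was measured relative to vehicle-treated controls.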

[2] = NCI Yeast Anticancer Drug Screen. Data for the wt1 strain (AID 149);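 note: 0% = growth of vehicle-treated wt1 cultures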; conditions: S. cerevisiae wt1 strain (SPY 50644) growth inhibition, stronger effect = higher value
In short: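 Yeast wt1 strain exposed to compounds; growth inhibition measured relative to vehicle-treated controls.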

[3] = NCI Yeast Anticancer Drug Screen. Data for the rad50EPP+ strain (AID 151);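 note: 0% = growth of vehicle-treated control cultures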; conditions: S. cerevisiae rad50 mutant strain, stronger effect = higher value
In short: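 Yeast strain carrying rad50 alteration (rad50EPP+) exposed to compounds; growth inhibition measured relative to vehicle-treated controls.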

[4] = NCI Yeast Anticancer Drug Screen. Data for the rad50 strain (AID 155);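 note: 0% = growth of vehicle-only cultures of the same strain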; conditions: S. cerevisiae rad50 strain growth inhibition, stronger effect = higher value
In short: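 Yeast carrying a defined DNA repair defect were exposed to test compounds, and growth was compared with vehicle-treated controls to give percent inhibition.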

[5] = NCI Yeast Anticancer Drug Screen. Data for the mec2-1 strain (AID 157); conditions: S. cerevisiae mec2-1 strain, stronger effect = higher value
In short: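 mec2-1 yeast strain, carrying an alteration in DNA damage repair or cell cycle control, was exposed to compounds; growth inhibition was measured relative to vehicle-treated controls.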

[6] = NCI Yeast Anticancer Drug Screen. Data for the rad14 strain (AID 159);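 note: 0% = growth of vehicle-treated control cultures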; conditions: S. cerevisiae rad14 strain growth inhibition, stronger effect = higher value
In short: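 Yeast cells carrying a defined DNA-repair defect were exposed to compounds, and growth inhibition was calculated relative to vehicle-treated control cultures.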

[7] = NCI Yeast Anticancer Drug Screen. Data for the sgs1 mgt1 strain (AID 161);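 note: 0% = growth of cultures given vehicle only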; conditions: S. cerevisiae sgs1 mgt1 strain, stronger effect = higher value
In short: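 Percent growth inhibition was derived by comparing compound-exposed mutant yeast with vehicle-exposed cultures. The strain carries alterations in DNA damage repair.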

[8] = NCI Yeast Anticancer Drug Screen. Data for the CLN2oe strain (AID 163);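 note: 0% = growth of vehicle-only control cultures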; conditions: S. cerevisiae CLN2oe strain, stronger effect = higher value
In short: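 Yeast cells carrying a defined cell-cycle control alteration were exposed to test compounds. Growth inhibition was scored against vehicle-treated control cultures.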

[9] = NCI Yeast Anticancer Drug Screen. Data for the cln2 rad14 strain (AID 165);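 note: 0% = growth equal to vehicle treated cultures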; conditions: S. cerevisiae cln2 rad14 strain, stronger effect = higher value
In short: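 Yeast carrying cln2 and rad14 alterations (cell cycle control and DNA damage repair) were exposed to compounds. Growth inhibition was measured against vehicle-treated controls.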

[10] = NCI Yeast Anticancer Drug Screen. Data for the bub3 strain (AID 167); conditions: S. cerevisiae bub3 mutant strain, stronger effect = higher value
In short: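 Compounds were applied to a genetically altered yeast strain carrying a cell-cycle control defect. Growth inhibition was scored against vehicle-treated controls.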

[11] = NCI Yeast Anticancer Drug Screen. Data for the wt2 strain (AID 169);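 note: 0% = growth of vehicle-treated yeast cultures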; conditions: S. cerevisiae wt2 strain growth inhibition, stronger effect = higher value
In short: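 Yeast cells were exposed to test compounds, and growth inhibition was measured relative to vehicle-treated controls.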

[12] = NCI Yeast Anticancer Drug Screen. Data for the mlh1 strain (AID 171);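 note: 0% = growth of vehicle-treated control cultures of the same strain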; conditions: S. cerevisiae mlh1 strain growth inhibition, stronger effect = higher value
In short: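 Yeast carrying a defined genetic alteration in DNA damage repair or cell cycle control were exposed to test compounds. Growth inhibition was measured relative to vehicle-treated controls.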

[13] = NCI Yeast Anticancer Drug Screen. Data for the sgs1 strain (AID 173);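 note: 0% = growth of vehicle-only control cultures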; conditions: S. cerevisiae sgs1 mutant, stronger effect = higher value
In short: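 Yeast mutant strains carrying defined defects in DNA damage repair or cell cycle control were exposed to test compounds. Growth inhibition was scored against vehicle-treated controls.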

[14] = NCI Yeast Anticancer Drug Screen. Data for the mlh1 rad18 strain (AID 175); conditions: S. cerevisiae mlh1 rad18 strain growth inhibition, stronger effect = higher value
In short: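 Growth inhibition of the yeast strain was measured after compound exposure and expressed relative to vehicle-treated controls. The strain carries defined defects in DNA damage repair.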

[15] = NCI Yeast Anticancer Drug Screen. Data for the mgt1 strain (AID 153); conditions: S. cerevisiae mgt1 mutant growth inhibition, stronger effect = higher value
In short: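 Yeast mgt1 strain (DNA repair/cell-cycle alteration panel) exposed to compounds; growth inhibition measured relative to vehicle-treated controls.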

[16] = NCI Yeast Anticancer Drug Screen. Data for the rad18 strain (AID 177); conditions: S. cerevisiae rad18 mutant growth inhibition, stronger effect = higher value
In short: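 Yeast carrying a defined DNA damage repair alteration were exposed to compounds. Growth inhibition was expressed relative to vehicle-treated controls.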

[17] = at 5.0 µM (retest, dose inferred, filed as 0.5)
[18] = at 50.0 µM (retest, dose inferred, filed as 5.0)

Measured: growth inhibition

CCCCCCSc1nc(COC(=O)NC)c(COC(=O)NC)n1C
active: [1]; at 100.0 µM 98% | [2]; at 100.0 µM 98% | [3]; at 100.0 µM 87% | [4]; [18] 91% | [4]; at 100.0 µM 99% | [5]; at 50.0 µM 98.3% | [5]; at 100.0 µM 99% | [6]; at 100.0 µM 99% | [8]; at 100.0 µM 97% | [9]; at 50.0 µM 72.8% | [10]; at 100.0 µM 99% | [11]; at 100.0 µM 99% | [12]; at 100.0 µM 99% | [13]; at 100.0 µM 99% | [14]; [18] 74% | [14]; at 50.0 µM 98.3%
inactive: [1]; at 1.2 µM -1% | [1]; at 3.7 µM 0% | [1]; at 11.0 µM -2% | [1]; at 33.0 µM 25% | [2]; at 1.2 µM -1% | [2]; at 3.7 µM -2% | [2]; at 11.0 µM -2% | [2]; at 33.0 µM 6% | [3]; at 1.2 µM -3% | [3]; at 3.7 µM -6% | [3]; at 11.0 µM -6% | [3]; at 33.0 µM 5% | [4]; at 1.2 µM 0% | [4]; at 3.7 µM -48% | [4]; [17] 0% | [4]; at 11.0 µM 20% | [4]; at 33.0 µM 54% | [4]; at 50.0 µM 49.6% | [5]; at 1.2 µM -1% | [5]; at 3.7 µM 2% | [5]; [17] 0% | [5]; at 11.0 µM 0% | [5]; at 33.0 µM 9% | [5]; [18] 27% | [6]; at 1.2 µM -3% | [6]; at 3.7 µM -4% | [6]; at 11.0 µM -4% | [6]; at 33.0 µM 28% | [7]; [17] 0% | [7]; [18] 5% | [7]; at 50.0 µM 19.9% | [8]; at 1.2 µM -2% | [8]; at 3.7 µM -5% | [8]; at 11.0 µM -3% | [8]; at 33.0 µM 20% | [9]; [17] -2% | [9]; [18] 57% | [10]; at 1.2 µM -4% | [10]; at 3.7 µM 0% | [10]; [17] -2% | [10]; at 11.0 µM -4% | [10]; at 33.0 µM 16% | [10]; [18] 45% | [10]; at 50.0 µM 44.2% | [11]; at 1.2 µM -3% | [11]; at 3.7 µM -14% | [11]; at 11.0 µM -4% | [11]; at 33.0 µM 33% | [12]; at 1.2 µM -1% | [12]; at 3.7 µM 0% | [12]; at 11.0 µM -2% | [12]; at 33.0 µM 32% | [13]; at 1.2 µM -4% | [13]; at 3.7 µM -3% | [13]; at 11.0 µM -6% | [13]; at 33.0 µM 59% | [14]; [17] -2%

COc1cc([C@@H]2c3cc4c(cc3[C@@H](OC3OC5COC(C)OC5C(O)C3O)[C@H]3COC(=O)[C@H]23)OCO4)cc(OC)c1O (stereo not given in full)
active: [1]; at 100.0 µM 81% | [4]; at 100.0 µM 89%
inactive: [1]; at 1.2 µM 1% | [1]; at 3.7 µM 4% | [1]; at 11.0 µM 20% | [1]; at 33.0 µM 51% | [2]; at 1.2 µM -1% | [2]; at 3.7 µM -2% | [2]; at 11.0 µM -2% | [2]; at 33.0 µM -1% | [2]; at 100.0 µM -13% | [3]; at 1.2 µM -9% | [3]; at 3.7 µM -3% | [3]; at 11.0 µM 2% | [3]; at 33.0 µM 9% | [3]; at 100.0 µM 23% | [15]; at 1.2 µM -4% | [15]; at 3.7 µM -4% | [15]; at 11.0 µM -2% | [15]; at 33.0 µM 0% | [15]; at 100.0 µM 0% | [4]; at 1.2 µM 0% | [4]; at 3.7 µM 4% | [4]; at 11.0 µM 20% | [4]; at 33.0 µM 61% | [4]; at 50.0 µM 11.6% | [5]; at 1.2 µM -3% | [5]; at 3.7 µM 0% | [5]; at 11.0 µM 4% | [5]; at 33.0 µM 2% | [5]; at 50.0 µM 11.6% | [5]; at 100.0 µM 4% | [6]; at 1.2 µM -2% | [6]; at 3.7 µM -2% | [6]; at 11.0 µM 3% | [6]; at 33.0 µM 2% | [6]; at 100.0 µM 12% | [7]; at 50.0 µM 13.8% | [8]; at 1.2 µM -2% | [8]; at 3.7 µM -6% | [8]; at 11.0 µM -4% | [8]; at 33.0 µM -4% | [8]; at 100.0 µM -6% | [9]; at 50.0 µM 11.3% | [10]; at 1.2 µM -7% | [10]; at 3.7 µM -8% | [10]; at 11.0 µM 0% | [10]; at 33.0 µM -12% | [10]; at 50.0 µM 4.5% | [10]; at 100.0 µM -5% | [11]; at 1.2 µM -3% | [11]; at 3.7 µM -2% | [11]; at 11.0 µM -4% | [11]; at 33.0 µM -3% | [11]; at 100.0 µM 3% | [12]; at 1.2 µM -4% | [12]; at 3.7 µM -3% | [12]; at 11.0 µM -1% | [12]; at 33.0 µM 0% | [12]; at 100.0 µM 7% | [13]; at 1.2 µM -3% | [13]; at 3.7 µM -3% | [13]; at 11.0 µM 1% | [13]; at 33.0 µM 5% | [13]; at 100.0 µM 16% | [14]; at 50.0 µM 64.8% | [16]; at 1.2 µM -4% | [16]; at 3.7 µM -2% | [16]; at 11.0 µM -2% | [16]; at 33.0 µM 6% | [16]; at 100.0 µM 18%

S=P(N1CC1)(N1CC1)N1CC1
inactive: [1]; at 1.2 µM -1% | [1]; at 3.7 µM 2% | [1]; at 11.0 µM 3% | [1]; at 33.0 µM 4% | [1]; at 100.0 µM 16% | [2]; at 1.2 µM -3% | [2]; at 3.7 µM -3% | [2]; at 11.0 µM -2% | [2]; at 33.0 µM -2% | [2]; at 100.0 µM -22% | [3]; at 1.2 µM -4% | [3]; at 3.7 µM -5% | [3]; at 11.0 µM -4% | [3]; at 33.0 µM 7% | [3]; at 100.0 µM 34% | [15]; at 1.2 µM -5% | [15]; at 3.7 µM -2% | [15]; at 11.0 µM -1% | [15]; at 33.0 µM -1% | [15]; at 100.0 µM -1% | [4]; at 1.2 µM -3% | [4]; at 3.7 µM 0% | [4]; at 11.0 µM 4% | [4]; at 33.0 µM 6% | [4]; at 50.0 µM 28.6% | [4]; at 100.0 µM 23% | [5]; at 1.2 µM -5% | [5]; at 3.7 µM -3% | [5]; at 11.0 µM -1% | [5]; at 33.0 µM -2% | [5]; at 50.0 µM -0.7% | [5]; at 100.0 µM 5% | [6]; at 1.2 µM 0% | [6]; at 3.7 µM 3% | [6]; at 11.0 µM 5% | [6]; at 33.0 µM 9% | [6]; at 100.0 µM 20% | [7]; at 50.0 µM 30.1% | [8]; at 1.2 µM -4% | [8]; at 3.7 µM 0% | [8]; at 11.0 µM -6% | [8]; at 33.0 µM -10% | [8]; at 100.0 µM -3% | [9]; at 50.0 µM 6.4% | [10]; at 1.2 µM -3% | [10]; at 3.7 µM -2% | [10]; at 11.0 µM 0% | [10]; at 33.0 µM -6% | [10]; at 50.0 µM 13.8% | [10]; at 100.0 µM -11% | [11]; at 1.2 µM -1% | [11]; at 3.7 µM -2% | [11]; at 11.0 µM -2% | [11]; at 33.0 µM -17% | [11]; at 100.0 µM 2% | [12]; at 1.2 µM 0% | [12]; at 3.7 µM -1% | [12]; at 11.0 µM -2% | [12]; at 33.0 µM 1% | [12]; at 100.0 µM 7% | [13]; at 1.2 µM -2% | [13]; at 3.7 µM -4% | [13]; at 11.0 µM -2% | [13]; at 33.0 µM 3% | [13]; at 100.0 µM 20% | [14]; at 50.0 µM -2.75%
